TDP1 block: qHTS Assay for Inhibitors of Tyrosyl-DNA Phosphodiesterase (TDP1) | Tyrosyl-DNA phosphodiesterase 1 (Homo sapiens), Q9NUW8 | recombinant TDP1, AlphaScreen DNA substrate cleavage | Potency, µM (doses to about 130 µM), for the others: at the top dose activity change, negative = inhibition, hits mostly inhibitors | actives 0.28% (n = 350,000) | AID 485290, 2010; note: potency is the fitted concentration of half-maximal effect; nearly all actives have a fitted effect of over 40% in size
Target sequence (Q9NUW8 whole entry, looked up): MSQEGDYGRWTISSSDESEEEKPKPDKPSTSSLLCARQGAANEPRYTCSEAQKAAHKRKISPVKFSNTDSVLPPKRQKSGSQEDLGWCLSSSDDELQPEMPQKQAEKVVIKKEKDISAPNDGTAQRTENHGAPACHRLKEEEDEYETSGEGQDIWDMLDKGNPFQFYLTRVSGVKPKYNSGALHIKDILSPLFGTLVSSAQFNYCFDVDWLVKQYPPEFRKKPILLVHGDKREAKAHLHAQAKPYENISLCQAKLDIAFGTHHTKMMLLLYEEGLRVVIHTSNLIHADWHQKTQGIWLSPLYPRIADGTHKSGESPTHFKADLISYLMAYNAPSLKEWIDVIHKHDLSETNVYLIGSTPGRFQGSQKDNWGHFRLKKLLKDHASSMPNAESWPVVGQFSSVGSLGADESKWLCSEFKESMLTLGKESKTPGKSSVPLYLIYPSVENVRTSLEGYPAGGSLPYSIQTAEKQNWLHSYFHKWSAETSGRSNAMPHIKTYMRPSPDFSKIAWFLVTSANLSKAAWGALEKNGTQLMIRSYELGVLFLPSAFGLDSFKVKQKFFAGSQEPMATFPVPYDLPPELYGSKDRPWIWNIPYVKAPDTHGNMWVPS
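Here, a 5' biotin and 3' phosphotyrosine-FITC DNA oligonucleotide reports Tdp1 activity: intact substrate bridges AlphaScreen beads, while cleavage leaves a 3' phosphate and drops signal. All incubations at room temperature.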
CtBP-E1A inh: qHTS Assay for Inhibitors of the CtBP/E1A Interaction; CtBP / adenovirus E1A interaction (AlphaScreen); AlphaScreen GST-E1A/His-CtBP binding, 1536-well; stronger effect = lower value; actives 0.49% (n = 340,000); activity change, % (no concentration beside the values); in the data active = activity change below about -65%; inconclusive = mostly about -30% to -63%
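Homogeneous bead-based format: GST-tagged E1A captured on glutathione donor beads, His-tagged CtBP on nickel acceptor beads; compounds precede bead addition by 2 h at 37 °C.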
Six1-Eya2 blk: qHTS Assay for Inhibitors of the Six1/Eya2 Interaction | activity change, % (no concentration beside the values) | actives 0.56% (n = 360,000) | Homeobox protein SIX1 (Homo sapiens) + Protein phosphatase EYA2 (Homo sapiens), … | AlphaScreen GST-Six1/His-Eya2 binding, biochemical; stronger effect = lower value | AID 651725, 2012; in the data active = activity change below about -65%; inconclusive = mostly about -30% to -63%
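AlphaScreen luminescence read after one hour at 37 °C in darkness. Pin-transferred compounds met GST-Six1 and His-Eya2 protein (5X stock 250 nM/500 nM) plus glutathione donor and Ni-chelate acceptor beads (5X, 50 ug/mL).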
TDP1 cell CPT: qHTS for Inhibitors of human tyrosyl-DNA phosphodiesterase 1 (TDP1): qHTS in cells in presence of CPT. AID 686979, 2013. actives 12% (n = 420,000). Potency, µM (series often up to 46.2 µM), for the others: top-dose activity change, negative = growth inhibition, most hits filed as inhibitors. chicken DT40 Tdp1-/-;hTDP1 cells + 20 nM CPT, ATP luminescence, 48 h; note: potency is the fitted concentration of half-maximal effect; nearly all actives have a fitted effect of over 55% in size
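Chicken DT40 Tdp1-/- cells stably complemented with human TDP1 were seeded at 400 cells/well in medium containing 20 nM camptothecin, exposed to pin-transferred compounds, and grown at 37 °C for at least 48 hr. Viability was read as ATP luminescence.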
TDP1 cell noCPT: qHTS for Inhibitors of human tyrosyl-DNA phosphodiesterase 1 (TDP1): qHTS in cells in absence of CPT; Potency, µM (highest dose often 46.2 µM), for inactives: at the top dose activity change, negative = growth inhibition, usual class: inhibitors; actives 15% (n = 420,000); DT40 Tdp1-/- hTDP1 cells, no CPT, ATP luminescence, 48 h; note: potency is the fitted concentration of half-maximal effect; nearly all actives have a fitted effect of over 55% in size
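Growth of hTDP1-complemented DT40 Tdp1-knockout cells is measured by ATP luminescence after at least 48 hr compound exposure at 37 °C, with DMSO substituting for the 20 nM CPT used in the parallel screen.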
IL-1B inflam inh: qHTS for Inhibitors of Inflammasome Signaling: IL-1-beta AlphaLISA Primary Screen; THP-1 LPS/ATP IL-1B secretion, AlphaLISA, 16 h; stronger effect = lower value; activity change, % at 57.5 µM; actives 4.7% (n = 360,000); in the data active = activity change below about -50%; inconclusive = mostly about -30% to -49%
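THP-1 cells pretreated 1 hr with compounds (up to 57.5 uM final), then stimulated with LPS (250 ng/mL final) plus ATP (1.25 mM final); secreted IL-1B measured by AlphaLISA after 16 hr, decreased signal indicating inhibition.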
* marks the source's active call; other numbers are inactive results; [ ] = another dose, or the depositor's remark. This is a sample that favours compounds with a hit; in the whole collection about 18% have one here. Unless noted, calls come from the whole dose curve; as a rule, active = well fitted curve in the direction sought with a large enough effect; inconclusive = small, poorly fitted or top-dose-only effect, or another doubt; inactive = no such curve, though single readings can be large; an effect the other way counts as inactive or inconclusive. % is set by controls: 0 for no effect and ±100 for the full control effect.

COC(=O)c1cccc(CN2C(=O)C(C)Oc3ccc(C)cc32)c1 (stereo not drawn) was read as CtBP-E1A inh 6.4, Six1-Eya2 blk 9.3, TDP1 cell CPT 20.6µM*, TDP1 cell noCPT 20.6µM* and IL-1B inflam inh 2.3.
O=C(CCNS(=O)(=O)c1ccc2c(c1)CCC(=O)N2)Nc1ccc(F)c(F)c1 was read as TDP1 block 1.5%, CtBP-E1A inh 2.3, Six1-Eya2 blk 1.8, TDP1 cell CPT 5.5%, TDP1 cell noCPT -26.5% and IL-1B inflam inh 18.8.
`Cc1cc(C)c(NC(=O)CN(C)S(=O)(=O)c2ccc3c(c2)n(C)c(=O)c(=O)n3C)c(C)c1` gave TDP1 block 0.2%, CtBP-E1A inh 4.1, Six1-Eya2 blk 1.3, TDP1 cell CPT inconclusive, TDP1 cell noCPT 10.4% and IL-1B inflam inh -24.4.
For COc1cc2c(c(OC)c1OC)-c1ccc(NCc3ccccc3)c(=O)cc1C(NC(C)=O)CC2 (stereo not drawn) the results were CtBP-E1A inh 1.0, Six1-Eya2 blk 9.9, TDP1 cell CPT 0.92µM*, TDP1 cell noCPT 0.92µM* and IL-1B inflam inh 84.8.
COc1ccc(N2CCN(CC(O)COC(C)(C)C)CC2)cc1 (stereo not drawn) was read as TDP1 block 5.0%, Six1-Eya2 blk 9.9, TDP1 cell CPT 1.2%, TDP1 cell noCPT -1.0% and IL-1B inflam inh 11.8.
CCCC(=O)N(CCN1CCOCC1)c1nc2c(C)cccc2s1 was read as TDP1 block 5.0%, CtBP-E1A inh -2.9, Six1-Eya2 blk 0.2, TDP1 cell CPT -26.5%, TDP1 cell noCPT 9.8% and IL-1B inflam inh -51.5*.
Screening CC(C(=O)OCC(=O)N1CCCCC1)N1C(=O)c2ccccc2C1=O (stereo not drawn) returned TDP1 block -3.3%, CtBP-E1A inh -2.0, Six1-Eya2 blk 0.9, TDP1 cell CPT inconclusive, TDP1 cell noCPT inconclusive and IL-1B inflam inh 0.0.
For CCOC(=O)c1ccccc1NS(=O)(=O)c1ccc(C)cc1 the results were TDP1 block -5.0%, CtBP-E1A inh 7.4, Six1-Eya2 blk 4.4, TDP1 cell CPT inconclusive, TDP1 cell noCPT inconclusive and IL-1B inflam inh -7.8.
For Cc1oc(-c2ccc(Cl)cc2)nc1CN1CCC(C(=O)N2CCc3ccccc3C2)CC1 the results were TDP1 block 4.9%, CtBP-E1A inh -24.2, Six1-Eya2 blk 1.9, TDP1 cell CPT 23.1µM*, TDP1 cell noCPT 18.4µM* and IL-1B inflam inh -10.2.
For Clc1ccc(CC[C@H](Cn2ccnc2)Sc2c(Cl)cccc2Cl)cc1 the results were TDP1 block 25.1%[21 µM].
`CC12CCC(/C(=C/NNc3ccc([N+](=O)[O-])cc3[N+](=O)[O-])C1=O)C2(C)C` (stereo not drawn) gave CtBP-E1A inh 3.5, Six1-Eya2 blk -14.3, TDP1 cell CPT 18.4µM*, TDP1 cell noCPT 18.4µM* and IL-1B inflam inh -6.5.
CCOc1ccc(OC(=O)c2c(-c3ccccc3Cl)noc2C)cc1 was read as TDP1 block -7.8%, TDP1 cell CPT inconclusive and TDP1 cell noCPT 20.6µM*.
Cc1onc(-c2c(F)cccc2Cl)c1C(=O)N(Cc1ccccc1)C(C)C was read as CtBP-E1A inh 0.0, Six1-Eya2 blk 9.0, TDP1 cell CPT inconclusive, TDP1 cell noCPT 9.2µM* and IL-1B inflam inh 12.4.
COc1ccc(/C=C2\SC(=N)N(c3nccs3)C2=O)cc1OC was read as TDP1 block 3.2%, CtBP-E1A inh -20.7, Six1-Eya2 blk -29.3, TDP1 cell CPT 13µM*, TDP1 cell noCPT 5.8µM* and IL-1B inflam inh -1.0.
Screening CCOc1cccc(NC(=O)CSc2ncc(-c3ccccc3)[nH]2)c1 returned TDP1 block 10.0%, TDP1 cell CPT inconclusive and TDP1 cell noCPT inconclusive.
`CCOC(=O)Cc1c(C)nc2cc(-c3ccc(C(C)(C)C)cc3)nn2c1C` gave TDP1 cell CPT inconclusive and TDP1 cell noCPT 14.6µM*.
Screening CCN(CC)c1nc2ccccc2[nH]c1=O returned TDP1 block 2.7%, CtBP-E1A inh 2.7, Six1-Eya2 blk 3.4, TDP1 cell CPT -11.8%, TDP1 cell noCPT -4.7% and IL-1B inflam inh 35.3.
Screening Nc1cc2c(cc1Cl)-c1ccccc1C2 returned CtBP-E1A inh -1.7, Six1-Eya2 blk -15.5, TDP1 cell CPT inconclusive, TDP1 cell noCPT -28.9% and IL-1B inflam inh -7.2.
Screening CCOc1ccccc1NC(=O)C1CCN(S(=O)(=O)c2ccc3c(c2)CC(C)N3C(C)=O)CC1 (stereo not drawn) returned TDP1 block 5.1%, TDP1 cell CPT inconclusive and TDP1 cell noCPT inconclusive.
For COCCCNC(=O)C1CCN(c2nc3ccc(C)cc3[nH]2)CC1 the results were TDP1 block 2.7%, TDP1 cell CPT -16.4% and TDP1 cell noCPT -14.3%.
`COC(=O)c1cccc(C23CC4(C2)[C@H](CN(Cc2cccnc2)[C@@H]4c2ccccc2)C3c2ccc(Cl)nc2)c1` (stereo partly drawn) gave TDP1 block 11.1%, CtBP-E1A inh -11.6, Six1-Eya2 blk -17.0, TDP1 cell CPT inconclusive, TDP1 cell noCPT inconclusive and IL-1B inflam inh 31.7.
For COc1ccc(NC(=O)C2(C)Cc3c(-c4cccc(C(F)(F)F)c4)ccnc3O2)cc1OC (stereo not drawn) the results were CtBP-E1A inh -15.4, Six1-Eya2 blk -9.8, TDP1 cell CPT 16.4µM*, TDP1 cell noCPT 20.6µM* and IL-1B inflam inh 6.5.
Screening O=C(Cc1ccccc1)N/N=C/c1ccc2cccc(O)c2n1 returned TDP1 block 7.2%, CtBP-E1A inh 12.8, Six1-Eya2 blk -17.7, TDP1 cell CPT 2.06µM*, TDP1 cell noCPT 2.59µM* and IL-1B inflam inh -18.1.
`Cc1nnc2c(NCCC(C)C)nc3ccccc3n12` gave CtBP-E1A inh 12.6, Six1-Eya2 blk 4.4, TDP1 cell CPT 4.6%, TDP1 cell noCPT -4.3% and IL-1B inflam inh 24.4.

Bioassay records as filed in PubChem BioAssay.
